Experimental data taken from the supplement of paper PMC6555819.

Columns and labels:
Assay in all cases: PBM binding z-score (relative to random genomic background probes); higher = stronger binding; sequences stand for … in GC…GCGATTGACAGCGTAGAATGAAGG
[1] = system: FXR:RXRa (NR concentration 270 nM, RXRa partner concentration 90 nM)
Procedure, shortened: (§1)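 For binding z-scores, the reference was random background probes on custom Agilent 4×180K protein-binding microarrays. These arrays were incubated 1 h with ligand-free nuclear receptor dimers in PBS pH 7.4, 2% milk, 0.02% Triton X-100, 1 mM DTT, 0.2 mg/mL BSA and 0.4 mg/ml salmon testes DNA. Fluorescence was scanned after antibody detection of each partner (one per run) and regression-normalized.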

[2] = system: LXRa:RXRa (NR concentration 270 nM, RXRa partner concentration 90 nM)
Procedure, shortened: as §1

[3] = system: LXRa homodimer (NR concentration 270 nM)
Procedure, shortened: as §1

[4] = system: LXRb:RXRa (NR concentration 270 nM, RXRa partner concentration 90 nM)
Procedure, shortened: as §1

[5] = system: LXRb homodimer (NR concentration 270 nM)
Procedure, shortened: as §1

[6] = system: PPARa:RXRa (NR concentration 270 nM, RXRa partner concentration 90 nM)
Procedure, shortened: as §1

[7] = system: PPARg:RXRa (NR concentration 180 nM, RXRa partner concentration 90 nM)
Procedure, shortened: as §1

[8] = system: PPARg:RXRa 270nM:90nM, anti-RXR (NR concentration 270 nM, RXRa partner concentration 90 nM)
Procedure, shortened: as §1

[9] = system: PPARg:RXRa 30nM:10nM, anti-RXR (NR concentration 30 nM, RXRa partner concentration 10 nM)
Procedure, shortened: as §1

[10] = system: PPARg:RXRa 90nM:30nM, anti-RXR (NR concentration 90 nM, RXRa partner concentration 30 nM)
Procedure, shortened: as §1

[11] = system: PPARg:RXRa DBDmut IVT, anti-RXR (DBD mutation: RXRa K156A/R161A, NR concentration 270 nM, RXRa partner concentration 90 nM)
Procedure, shortened: as §1

[12] = system: PPARg:RXRa IVT, anti-PPARg (NR concentration 270 nM, RXRa partner concentration 90 nM)
Procedure, shortened: as §1

[13] = system: PPARg DBDmut:RXRa IVT, anti-PPARg (DBD mutation: PPARg1 K132A/R137A, NR concentration 270 nM, RXRa partner concentration 90 nM)
Procedure, shortened: as §1

[14] = system: PPARg DBDmut IVT, anti-PPARg (DBD mutation: PPARg1 K132A/R137A, NR concentration 270 nM)
Procedure, shortened: as §1

[15] = system: PPARg homodimer (NR concentration 180 nM)
Procedure, shortened: as §1

[16] = system: PXR:RXRa (NR concentration 270 nM, RXRa partner concentration 90 nM)
Procedure, shortened: as §1

[17] = system: PXR homodimer (NR concentration 270 nM)
Procedure, shortened: as §1

[18] = system: RARa homodimer (NR concentration 270 nM)
Procedure, shortened: as §1

[19] = system: RARb:RXRa (NR concentration 270 nM, RXRa partner concentration 90 nM)
Procedure, shortened: as §1

[20] = system: RARa:RXR (NR concentration 270 nM, RXRa partner concentration 90 nM)
Procedure, shortened: as §1

Sequence	PBM binding z-score [1]	PBM binding z-score [2]	PBM binding z-score [3]	PBM binding z-score [4]	PBM binding z-score [5]	PBM binding z-score [6]	PBM binding z-score [7]	PBM binding z-score [8]	PBM binding z-score [9]	PBM binding z-score [10]	PBM binding z-score [11]	PBM binding z-score [12]	PBM binding z-score [13]	PBM binding z-score [14]	PBM binding z-score [15]	PBM binding z-score [16]	PBM binding z-score [17]	PBM binding z-score [18]	PBM binding z-score [19]	PBM binding z-score [20]
ATCGAAAGGTCGAAGGTCAGTATACCCACCCGAA	5.6	4.68	1.05	4.53	0.966	5.61	6.96	6.43	3.83	5.97	0.724	3.24	0.938	0.568	2.47	5.13	0.812	1.68	4.54	
GCTTACGGGTCAAAGGTTATAGTATGAATAGAAT	6.98	5.83	0.73	5.84	0.6	6.76	11.2	9.15	8.51	9.75	4.49	5.45	1.28	1.07	1.98	6.29	0.804	0.757	4.25	
CGTCCAAGGTCATAGGAGGTCACTGAAGACAGAT	7.73	7.6	6.16	6.62	1.26	6.26	6.52	6.6	3.16	5.31	3.85	5.27	1.24	1.12	5.21	7.29	6.78	3.25	5.39	
CGTCCAAGGTCAAGCTCAGTGAAAGAGACTCGAA	7.44	5.54	0.428	3.91	0.539	5.75	5.25	5.77	1.89	4.21	3.71	3.76	0.736	0.448	3.54	3.92	0.3	0.572	5.27	
CAAACTAGGTCACAGAGGTCGAAGTCCGTGCGTA	4.92	4.23	1.74	3.62	0.575	5.48	9	6.93	5.15	7.32	8.27	8.42	2.27	0.791	2.22	4.41	3.65	0.511	4.35	
CCTTACGGGTCAGGGTTATAGCACGGGTGGTACG	3.45	2.22	-0.256	1.95	-0.0988	3.9	2.72	3.18	0.621	1.96	0.748	2.22	-0.0775	-0.847	1.81	2.25	-0.00485	0.308	3.41	3.06
ACTAGTTGTTCAGCTGAGGTCACACACAATTCGG	3.49	3.18	2.25	3.55	0.715	3.83	1.53	1.94	0.705	1.03	0.514	2.19	0.853	0.948	2.16	4.83	1.87	1.09	3.28	
GCTGCTAGGTCAACTGAGGGTCAGCTAAAGCTCG	5.12	4.47	1.48	3.45	0.289	4.35	3.55	4.15	0.901	2.72	4.93	4.17	-0.389	-0.635	4.56	4.5	-0.492	0.262	4.83	5.93
CCTACTGGGCCAAAGGACATTGATTCCAATGCTC	-0.0323	-0.0828	-0.295	-0.127	-0.465	2.62	5.82	6.75	5.26	7.73	4.14	4.09	-0.131	-0.115	0.47	-0.488	-0.554	-0.235	0.93	-0.324
CAAACTAGGTCAAGAGGTCAAACTCCGCTTCCCG	7.36	6.74	6.8	5.98	2.74	6.77	10.1	8.55	7.7	9.09	8.21	8.74	4.72	2.13	6.57	6.37	4.12	2.88	5.41	8.15
CTCGAAAGGTCGAGCTCAGGTGAGTATACCAAAC	5	3.57	-0.0751	3.02	-0.142	4.73	2.39	3.54	1.14	2.04	0.787	1.71	1.15	0.22	2.06	2.86	-0.325	0.256	4.2	
CGTCCAAGGTCATAAGAGGTCAGTGAAGACAGAT	7.91	7.9	5.88	7.04	2.11	5.7	5.38	5.99	2.54	4.85	3.48	4.2	2.03	-0.112	7.68	7.11	7.52	4	5.47	
CCTACTGGGGCACGAAAGGTCATTGATTCAGTGA	4.09	5.15	4.81	4.57	0.0561	4.99	6.01	5.54	2.79	4.75	5.75	6.88	0.869	0.0108	3.09	5.68	1.16	0.333	4.41	5.47
AGTCAAAGTTCATCTAGGTATCGTAAGATATGCT	6.52	5.79	5.29	3.63	2.09	4.52	6.38	5.82	3.16	5.19	0.0537	2.59	0.906	0.493	2.49	5.11	5.44	1.32	4.95	3.62
